Bioassay records (PubChem)
RORg inh: qHTS for inhibitors of ROR gamma transcriptional activity; Drosophila S2 Gal4-RORgamma UAS-luciferase reporter, 20 h; Potency, µM (top dose mostly 53.6 µM), for the others: at the highest dose activity change, negative = inhibition, usual class: inhibitors; hit rate 5.4% among 310,000; further: potency means the concentration at half of the fitted maximal effect; nearly all actives have a fitted effect of over 60% in size
Target sequence (P51450 whole entry, looked up, the tested form may be a part): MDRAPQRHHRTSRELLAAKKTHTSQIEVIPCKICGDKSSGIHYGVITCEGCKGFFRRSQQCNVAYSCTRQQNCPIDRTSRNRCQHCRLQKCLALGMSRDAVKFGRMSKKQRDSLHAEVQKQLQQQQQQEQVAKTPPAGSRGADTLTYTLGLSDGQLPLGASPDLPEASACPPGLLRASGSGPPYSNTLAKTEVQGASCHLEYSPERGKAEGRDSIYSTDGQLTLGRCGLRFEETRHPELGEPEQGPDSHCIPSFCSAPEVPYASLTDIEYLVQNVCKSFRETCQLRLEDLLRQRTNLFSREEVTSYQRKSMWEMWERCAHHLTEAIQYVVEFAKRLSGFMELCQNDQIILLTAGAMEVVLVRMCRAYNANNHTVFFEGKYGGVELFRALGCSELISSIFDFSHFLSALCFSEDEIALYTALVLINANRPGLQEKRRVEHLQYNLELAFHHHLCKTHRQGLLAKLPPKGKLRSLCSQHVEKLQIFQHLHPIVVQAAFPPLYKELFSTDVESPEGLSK
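Schneider cells (Drosophila), stable Gal4 DBD–ROR gamma + UAS-luc; 1 hr cmpd preincubation; Cu2+ induction 700 uM final; 20 hr ambient; luminescence.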
TDP1 cell CPT: qHTS for Inhibitors of human tyrosyl-DNA phosphodiesterase 1 (TDP1): qHTS in cells in presence of CPT; Potency, µM (top dose mostly 46.2 µM), for inactives: top-dose activity change, negative = growth inhibition, actives largely listed as inhibitors; AID 686979, 2013; chicken DT40 Tdp1-/-;hTDP1 cells + 20 nM CPT, ATP luminescence, 48 h; hit rate 12% among 420,000; further: potency means the concentration at half of the fitted maximal effect; nearly all actives have a fitted effect of over 55% in size
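Chicken DT40 Tdp1-/- cells complemented with human TDP1, 400 cells/well, exposed to compounds plus 20 nM camptothecin for at least 48 h at 37 C; viability read as ATP content by CellTiter-Glo luminescence.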
DT40 TDP1 no CPT: qHTS for Inhibitors of human tyrosyl-DNA phosphodiesterase 1 (TDP1): qHTS in cells in absence of CPT | hit rate 15% among 420,000 | Potency, µM (titrated, usually from 46.2 µM), for the others: top-dose activity change, negative = growth inhibition, actives largely listed as inhibitors | DT40 Tdp1-/- hTDP1 cells, no CPT, ATP luminescence, 48 h; further: potency means the concentration at half of the fitted maximal effect; nearly all actives have a fitted effect of over 55% in size
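Chicken DT40 Tdp1-/- cells complemented with human TDP1, screened without camptothecin (DMSO vehicle only), 400 cells/well. Compounds pin-transferred, cells incubated at 37 °C for at least 48 hr. Growth read as ATP-dependent luminescence (CellTiter-Glo, 30 min at RT).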
Gal4-VP16 FLuc: VP16 counterscreen qHTS for inhibitors of ROR gamma transcriptional activity; Drosophila S2 Gal4-VP16 UAS-luciferase, luminescence, 20 h; Potency, µM (titrated, usually from 53.6 µM), for the others: at the top dose activity, negative = inhibition, usual class: inhibitors; hit rate 3.5% among 310,000;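 further: Gal4-VP16 expression switched on by copper sulfate through the metallothionein promoter; potency means the concentration at half of the fitted maximal effect; nearly all actives have a fitted effect of over 50% in size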
LDHA block: qHTS assay for inhibitors of human lactate dehydrogenase; activity change, % (values are at about 110 or 230 µM); L-lactate dehydrogenase A chain (Homo sapiens), P00338; purified LDHA, NADH/diaphorase-resazurin fluorescence; active compounds read low; hit rate 0.15% among 480,000; AID 1347041, 2019; in the data active means activity change below about -30%; inconclusive means mostly about -25% to -30%;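 further: plate controls were DMSO wells for no effect and wells without enzyme for full effect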
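Remaining NADH was detected by diaphorase (0.133 mg/mL) converting 37 µM resazurin to fluorescent resorufin, read at 0 and 20 minutes. The preceding 5-minute room-temperature reaction used 2 nM LDHA, 0.2 mM sodium pyruvate and 0.06 mM NADH at pH 7.4.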
IL1B secr inh: qHTS for Inhibitors of Inflammasome Signaling: IL-1-beta AlphaLISA Primary Screen. THP-1 LPS/ATP IL-1B secretion, AlphaLISA, 16 h; active compounds read low. hit rate 4.7% among 360,000. activity change, % at 57.5 µM. AID 743279, 2014; in the data active means activity change below about -50%; inconclusive means mostly about -30% to -49%
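THP-1 cells pretreated 1 hr with compounds (up to 57.5 uM final), then stimulated with LPS (250 ng/mL final) plus ATP (1.25 mM final); secreted IL-1B measured by AlphaLISA after 16 hr, decreased signal indicating inhibition.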
Starred values were filed as active, the others as inactive. The list is not random: actives were taken first. Their share in the collection is about 18%. Unless noted, the call rests on the fitted dose curve; in most records, active means well fitted curve in the direction sought with a large enough effect; inconclusive means small, poorly fitted or top-dose-only effect, or another doubt; inactive means no such curve, though single readings can be large; an effect the other way counts as inactive or inconclusive. Unless noted, on the % scale 0 is the no-effect control and ±100 the full control effect.

For O=C(NCc1ccc(F)cc1)C1CCN(C(=O)c2cnn(-c3ccccc3)c2-n2cccc2)CC1 the results were TDP1 cell CPT inconclusive, DT40 TDP1 no CPT inconclusive and LDHA block -11.
`O=C(CCCOC(=O)c1cc2ccccc2[nH]1)c1ccccc1` gave LDHA block -3.
`CCOC(=O)N1CCC(NC(=O)c2ccc3c(c2)N(Cc2ccc(F)cc2)C(=O)c2ccccc2S3=O)CC1` (stereo not given) gave TDP1 cell CPT 16µM*, DT40 TDP1 no CPT inconclusive and LDHA block -4.
For O=C(CCc1nc(-c2cccs2)no1)Nc1ccccc1N1CCOCC1 the results were LDHA block 12.
`CN1/C(=C\C(=O)COC(=O)CN2C(=O)C3CC=CCC3C2=O)C(C)(C)c2ccccc21` (stereo not given) gave RORg inh inconclusive, TDP1 cell CPT inconclusive, DT40 TDP1 no CPT 18µM*, Gal4-VP16 FLuc 4.5µM*, LDHA block 0 and IL1B secr inh 59.
Screening Cc1cccc([C@@H]2[C@@H]3C(=O)N(Cc4ccccc4)C(=O)[C@@H]3[C@]3(Cc4ccccc4)C(=O)N(c4ccc(C(F)(F)F)cc4)C(=O)N23)c1 returned TDP1 cell CPT 18µM*, DT40 TDP1 no CPT 16µM*, LDHA block -5 and IL1B secr inh -1.
Screening CNC(=O)c1ccsc1NC(=O)c1ccc(S(=O)(=O)N2CCCc3ccccc32)cc1 returned RORg inh inconclusive, TDP1 cell CPT 21µM*, DT40 TDP1 no CPT 21µM*, Gal4-VP16 FLuc -11%, LDHA block -8 and IL1B secr inh -18.
For CC1(C(=O)NCC2CC2)Cc2c(-c3cccc(C(F)(F)F)c3)ccnc2O1 (stereo not given) the results were TDP1 cell CPT 5.8µM*, DT40 TDP1 no CPT 5.8µM*, LDHA block 1 and IL1B secr inh 0.
`Cc1nc2c(OCc3cccc(Cl)c3)cccn2c1N(C)Cc1cccs1` gave TDP1 cell CPT 21µM*, DT40 TDP1 no CPT 16µM*, LDHA block 2 and IL1B secr inh -20.
Screening COc1ccccc1/C=N/NS(=O)(=O)c1ccccc1 returned RORg inh 26%, TDP1 cell CPT -19%, DT40 TDP1 no CPT -29%, Gal4-VP16 FLuc -8%, LDHA block -2 and IL1B secr inh 23.
CC[n+]1c2ccccc2cc2ccccc21 was read as TDP1 cell CPT -4%, DT40 TDP1 no CPT -16% and LDHA block -4.
Screening COc1ccc(-c2cc(NC(C)=O)c3ncc(-c4ccccc4)n3c2)c(OC)c1 returned TDP1 cell CPT inconclusive, DT40 TDP1 no CPT -83%, LDHA block 11 and IL1B secr inh -26.
N[C@@H](CO)c1cn([C@@H](Cc2cc3ccccc3[nH]2)C(=O)N2CCNCC2)nn1 was read as RORg inh -9%, TDP1 cell CPT 14%, DT40 TDP1 no CPT -2%, Gal4-VP16 FLuc 5%, LDHA block 0 and IL1B secr inh 35.
CCOC(=O)c1sc(NC(=O)CC(C)c2ccccc2)nc1C (stereo not given) was read as RORg inh 17%, TDP1 cell CPT 13µM*, DT40 TDP1 no CPT 3.7µM*, Gal4-VP16 FLuc -11%, LDHA block -3 and IL1B secr inh 14.
For Cc1cccc(NC(=O)c2cccc(OC(=S)N3CCOCC3)c2)c1 the results were RORg inh 19%, TDP1 cell CPT inconclusive, DT40 TDP1 no CPT 15µM*, Gal4-VP16 FLuc inconclusive, LDHA block -6 and IL1B secr inh 17.
O=[N+]([O-])c1cc(F)c2cccnc2c1O was read as RORg inh 1.3µM*, TDP1 cell CPT 9.2µM*, DT40 TDP1 no CPT 7.3µM*, Gal4-VP16 FLuc 3.2µM*, LDHA block 13 and IL1B secr inh 30.
For CCOc1ccc(Oc2c(/C=N/NC(=O)C3CC3)c(C)nn2-c2ccccc2)cc1 the results were RORg inh 29%, TDP1 cell CPT inconclusive, DT40 TDP1 no CPT 15µM*, Gal4-VP16 FLuc -6%, LDHA block -6 and IL1B secr inh 6.
O=C1/C(=C\c2cc(Br)cc(Br)c2O)SC(=S)N1Cc1ccccc1 was read as RORg inh 13µM*, TDP1 cell CPT 13µM*, DT40 TDP1 no CPT 15µM*, Gal4-VP16 FLuc inconclusive, LDHA block -5 and IL1B secr inh -9.
`O=[N+]([O-])c1cc([N+](=O)[O-])c2cccnc2c1Oc1ccccc1O` gave RORg inh 18µM*, TDP1 cell CPT 2.6µM*, DT40 TDP1 no CPT 1.8µM*, Gal4-VP16 FLuc inconclusive, LDHA block 30 and IL1B secr inh 26.
CCOc1ccc(NC(=O)C2CCCN(S(=O)(=O)c3cccc4nsnc34)C2)cc1 (stereo not given) was read as RORg inh 44%, TDP1 cell CPT 23µM*, DT40 TDP1 no CPT 16µM*, Gal4-VP16 FLuc -11%, LDHA block -8 and IL1B secr inh 13.
`CCNC(=S)Nc1ccc(C)c(Cl)c1` gave RORg inh 7.1µM*, TDP1 cell CPT -12%, DT40 TDP1 no CPT -21%, Gal4-VP16 FLuc inconclusive, LDHA block -6 and IL1B secr inh -5.
O=C(NCCc1ccccc1)C12CC3CC(CC(Cl)(C3)C1)C2 was read as LDHA block -1.
`O=C1c2ccccc2NC(c2csc(-c3ccc(Cl)cc3)n2)N1Cc1ccco1` (stereo not given) gave LDHA block 2.
`CC/C=C(/C)C(=O)NCc1sccc1C` gave LDHA block 3.
Screening COC(=O)COc1coc(CN2CCN(c3ccccc3)CC2)cc1=O returned LDHA block -5.
Oc1c(Br)cc(Br)cc1/C=N/NC(=S)N[C@H]1CC2C=CC1C2 (stereo not given in full) was read as RORg inh inconclusive, TDP1 cell CPT inconclusive, DT40 TDP1 no CPT inconclusive, Gal4-VP16 FLuc inconclusive, LDHA block -9 and IL1B secr inh 90.
